TDP1 cell CPT – growth inhibition of DT40 Tdp1-/-;hTDP1 cells with camptothecin (screen for TDP1 inhibitors) | AID 686979 | Potency, µM (top dose mostly 46.2 µM), for the others: at the top dose activity change, negative = growth inhibition, actives largely listed as inhibitors | actives 12% (n = 420,000) | chicken DT40 Tdp1-/-;hTDP1 cells + 20 nM CPT, ATP luminescence, 48 h; further: nearly all actives have a fitted effect of over 55% in size
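Chicken DT40 Tdp1-/- cells stably complemented with human TDP1 were seeded at 400 cells/well in medium containing 20 nM camptothecin, exposed to pin-transferred compounds, and grown at 37 °C for at least 48 hr. Viability was read as ATP luminescence.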
KAT2A inh – inhibitors of human GCN5L2 histone acetyltransferase. actives 0.21% (n = 390,000). Potency, µM (top dose mostly 58.9 µM), for the others: at the top dose activity change, negative = inhibition, most hits filed as inhibitors. GCN5L2 HAT assay, ThioGlo1 CoA-SH fluorescence. AID 504327
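Compounds, pin-transferred from DMSO stocks, meet 20nM GCN5L2 for 15 min before the reaction begins with H3(1-25) peptide (75uM) and acetyl-CoA (70uM). Thiol-reactive ThioGlo1 reports CoA release over 20 min at room temperature.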
PLK1 PBD inh – PLK1 (human) polo-box domain binding inhibition; actives 2.8% (n = 360,000); Plk1 PBD binding of FITC phosphopeptide, fluorescence polarization; AID 720504; Potency, µM, inactives show max response, negative = inhibition, most hits filed as inhibitors; P53350; further: series mostly up to about 57 µM; nearly all actives have a fitted effect of over 65% in size
TDP1 inh – TDP1 (human) enzyme inhibition. AID 485290. actives 0.28% (n = 350,000). Potency, µM (top dose mostly 130 µM), for inactives: at the highest dose activity change, negative = inhibition, hits mostly inhibitors. recombinant TDP1, AlphaScreen DNA substrate cleavage; further: nearly all actives have a fitted effect of over 40% in size
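Signal: AlphaScreen proximity between streptavidin donor and anti-FITC acceptor beads on intact substrate. Reaction: Tdp1 1 nM, substrate 15 nM final, 5 min RT after 15 min compound preincubation.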
DT40 TDP1 no CPT – qHTS for Inhibitors of human tyrosyl-DNA phosphodiesterase 1 (TDP1): qHTS in cells in absence of CPT. DT40 Tdp1-/- hTDP1 cells, no CPT, ATP luminescence, 48 h. actives 15% (n = 420,000). Potency, µM (top dose mostly 46.2 µM), for the others: at the top dose activity change, negative = growth inhibition, usual class: inhibitors. AID 686978, 2013; further: nearly all actives have a fitted effect of over 55% in size
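Growth kinetics read by CellTiter-Glo luminescence after ≥48 hr at 37 °C. Cells: DT40 Tdp1-/- stably carrying human TDP1, 400 per well, compound exposure in the absence of CPT (DMSO vehicle).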
VDR inh – vitamin D3 receptor (human) inhibition; VDR-SRC2-3 peptide fluorescence polarization, 2 h; P11473; Potency, µM, for the others: max response, negative = inhibition, usual class: inhibitors; AID 504847; actives 0.93% (n = 400,000)
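Fluorescence polarization assay of small-molecule disruption of VDR binding to coregulator peptide SRC2-3. Compounds and controls pin-transferred, then read after 2 h incubation at ambient room temperature.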
An asterisk follows results filed as active; ? = inconclusive; / = not tested or not shown. Hits are enriched below; roughly 18% of the tested compounds scored in any of these assays. The call rests on the fitted dose curve; in most records, active means well fitted curve in the direction sought with a large enough effect; inconclusive means small, poorly fitted or top-dose-only effect, or another doubt; inactive means no such curve, though single readings can be large; an effect the other way counts as inactive or inconclusive. On the % scale 0 is the no-effect control and ±100 the full control effect; potency means the concentration at half of the fitted maximal effect.

SMILES | TDP1 cell CPT | KAT2A inh | PLK1 PBD inh | TDP1 inh | DT40 TDP1 no CPT | VDR inh
CO/N=C(/C(=O)N[C@@H]1C(=O)N2C(C(=O)O)=C(COC(N)=O)CS[C@H]12)c1ccco1 | ? | ? | / | ? | 11% | 50µM*
Cc1ccc(S(=O)(=O)Nc2nc3ccccc3nc2NCc2ccco2)cc1 | ? | -4% | ? | -1% | ? | -2%
CC(Nc1oc(-c2ccc(COc3ccccc3)o2)nc1C#N)c1ccccc1 (stereo not drawn) | 6.5µM* | -2% | / | 7% | 9.2µM* | -8%
CCCCN(C)CCCNC(=O)Cn1ncc2c3ccccc3n(Cc3cc(C)ccc3C)c2c1=O | 2.6µM* | -4% | / | 10% | 2.9µM* | 9%
COc1ccc(/C=C2\C=Cc3ccccc32)cc1 | 4% | / | / | / | -28% | /
COc1ccc(C(=O)/C=C/c2ccc(N3CCCCC3)c([N+](=O)[O-])c2)c(OC)c1 | ? | -8% | 4% | 11% | 21µM* | ?
Cc1ccc(NC(=O)Cn2c(=O)oc3ccccc32)c(C)c1 | 0% | -9% | -3% | / | 13µM* | -11%
CCOCCCNC(=O)C1CCN(c2nc3ccc(C)cc3[nH]2)CC1 | 0% | -10% | / | 3% | 1% | 8%
Cc1cc(C)cc(NS(=O)(=O)c2c(C(=O)N3CCOCC3)c(C)n(C)c2C)c1 | ? | -5% | -17% | 0% | -4% | 2%
CCOc1ccc(NC(=O)COC(=O)c2ccccc2OCc2ccccc2Br)cc1 | 4% | / | / | / | -8% | /
O=C(Nc1cccc(S(=O)(=O)N2CCOCC2)c1)c1ccc(Cl)nc1 | 16µM* | 1% | 3% | 1% | 23µM* | -3%
Cc1ccc(NC(=O)c2sccc2-n2cccc2)c(C)c1 | 21µM* | -23% | -4% | 0% | ? | 26%
CO/N=C(/C(=O)N[C@@H]1C(=O)N2C(C(=O)O)=C(CSc3nc(C)c(CC(=O)O)s3)CS[C@H]12)c1csc(N)n1 | / | -8% | / | / | / | 35µM*
O=C(Cn1cc(C(F)(F)F)ccc1=O)N/N=C/c1ccc(F)cc1 | 23% | -4% | -1% | -8% | -27% | 11%
C=CCn1c(SCc2ccc(C#N)cc2)nnc1-c1ccc(C)cc1 | ? | -6% | -3% | -1% | 16µM* | 5%
COC(=O)[C@@]1(Cc2ccc(OC)cc2)[C@H]2c3cc(C(=O)N(C)C)n(CCc4ccccn4)c3C[C@H]2CN1C(=O)c1ccccc1 | / | / | / | 15% | / | /
COCCNC(=O)C(=O)NCC1OCCN1S(=O)(=O)c1cc(F)ccc1F (stereo not drawn) | 4% | / | -6% | / | 1% | 10%
COc1cc2c(cc1OC)C(CC(=O)O)N(C(=O)Nc1cc(OC)c(OC)c(OC)c1)CC2 (stereo not drawn) | 3.7µM* | -6% | / | -4% | ? | 16%
CCOC(=O)[C@]12CCC=C1N(Cc1cccc3ccccc13)C(=O)[C@H](CC(=O)N1CCN(C(=O)C3CC3)CC1)C2 | ? | / | -7% | / | ? | /
CCOC(=O)c1sc(=S)n(-c2ccccc2)c1NC(C)=O | -4% | -1% | ? | / | -29% | ?
CCOc1ccccc1NC(=O)N1CC(C)Oc2ccc(Cl)cc21 (stereo not drawn) | ? | -2% | / | -3% | ? | 10%
CCc1c(C)c(C#N)c2[nH]c3ccccc3n2c1=S | 12µM* | ? | 13µM* | 5% | 12µM* | ?
CCCCc1c(Cc2cccc(F)c2)ncn1CCc1ccccc1OC | ? | / | 2% | / | 13µM* | /
CCN(CC(=O)NC(C)(C)C)C(=O)COc1c(Cl)cc(Cl)c2ccc(C)nc12 | 23µM* | -10% | 1% | 2% | 13µM* | -11%
COc1ccccc1NC(=O)C1=C(C)Nc2nc(SCc3cc(C)ccc3C)nn2C1c1ccccc1 (stereo not drawn) | 12µM* | -3% | / | 0% | -79% | 18%

Screening data from PubChem.
